We go through four molecules from PubChem BioAssay (EPA / NIEHS).

Several values for one entry are separate records, joined by “and”; a condition that tells them apart may be missing. Identical values can stand only once. More than one record can exist for a structure, and the calls need not agree. Activity calls are given as the source filed them. How the source made its calls: active means hit-call score of the fitted dose curve at least 0.9, where 1 is the maximum; inactive means score below 0.9.

Read-out in assay [1]: C-C motif chemokine 2 (Homo sapiens) (UniProt P13500)
The experiment in a line: BSK_KF3CT_MCP1: BioMAP Diversity Plus: KF3CT Assay for Monocyte Chemoattractant Protein 1 (MCP1/CCL2) Biomarker Activity (AID 2283073). Conditions: primary human keratinocytes with fibroblasts; actives raise or lower the signal. In outline: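 Biomarker MCP-1 is measured by ELISA in primary human keratinocytes co-cultured with foreskin fibroblasts, 24 h after chemical treatment; DMSO serves as the negative control and activity baseline.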

Read-out in assay [2]: Matrix Metallopeptidase 9 (MMP9), MMP9 (gene 4318)
The experiment in a line: BSK_KF3CT_MMP9: BioMAP Diversity Plus: KF3CT Assay for Matrix Metallopeptidase 9 (MMP9) Biomarker Activity (AID 2283074).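 On AC50: MMP9 protein level quantified by ELISA in the co-culture.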 The following applies: primary human keratinocytes with fibroblasts; actives raise or lower the signal. In outline:
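Human keratinocyte and foreskin fibroblast co-culture exposed to chemicals for 24 h; MMP9 biomarker measured by ELISA, bidirectional fitting relative to DMSO; cytotoxicity tracked by SRB total protein staining in parallel cultures.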

Read-out in assay [3]: urokinase plasminogen activator (uPA), PLAU (gene 5328)
The experiment in a line: BSK_KF3CT_uPA: BioMAP Diversity Plus: KF3CT Assay for urokinase plasminogen activator (uPA) Biomarker Activity (AID 2283075). The following applies: primary human keratinocytes with fibroblasts; actives raise or lower the signal. In outline: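 Primary human keratinocyte/foreskin fibroblast co-culture exposed to chemical; uPA measured by ELISA at 24 h. Bidirectional fit versus DMSO, with parallel SRB total-protein staining for cytotoxicity.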

Read-out in assay [4]: CD40, CD40 (gene 958)
The assay can be described thus: BSK_LPS_CD40: BioMAP Diversity Plus: LPS Assay for CD40 Biomarker Activity (AID 2283076). The following applies: primary human HUVEC with PBMC; actives raise or lower the signal. The gist of the method:
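Using a multiplexed primary human co-culture (umbilical vein endothelium plus PBMC), CD40 was read by ELISA 24 h after dosing, with cytotoxicity tracked by sulforhodamine B staining of parallel cultures and activity fitted bidirectionally versus DMSO.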

Read-out in assay [5]: E-selectin (Homo sapiens) (UniProt P16581)
The experiment in a line: BSK_LPS_Eselectin: BioMAP Diversity Plus: LPS Assay for Eselectin Biomarker Activity (AID 2283077). Conditions: primary human HUVEC with PBMC; actives raise or lower the signal. The gist of the method: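 Dose chemical onto LPS-driven HUVEC/PBMC co-culture; after 24 h, run ELISA for E-selectin; fit up- and down-going responses relative to DMSO control.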

Read-out in assay [6]: Interleukin-8 (IL8), CXCL8 (gene 3576)
The assay can be described thus: BSK_LPS_IL8: BioMAP Diversity Plus: LPS Assay for Interleukin-8 (IL8) Biomarker Activity (AID 2283078). The following applies: primary human HUVEC with PBMC; actives raise or lower the signal. The gist of the method: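 In this LPS system, chemical-treated human umbilical vein endothelium/PBMC co-cultures were harvested at 24 h for IL-8 ELISA.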

Assay [7] in a line: BSK_LPS_SRB: Viability Assessment in the BioMAP Diversity Plus: LPS Assay (AID 2283079).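 Further: total protein by sulforhodamine B absorbance as a cytotoxicity measure; measured one day after compound addition; fitted in both directions against DMSO so loss or gain of signal counts.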 The following applies: primary human HUVEC with PBMC. The gist of the method:
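Cytotoxicity endpoint in human endothelial–PBMC co-culture: 24 h exposure, then SRB (0.1%) staining, 560 nm read.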

Read-out in assay [8]: Interleukin-1 alpha (IL1a), IL1A (gene 3552)
The experiment in a line: BSK_LPS_IL1a: BioMAP Diversity Plus: LPS Assay for Interleukin-1 alpha (IL1a) Biomarker Activity (AID 2283080). The following applies: primary human HUVEC with PBMC; actives raise or lower the signal. In outline:
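Primary human HUVEC and PBMC co-culture stimulated with LPS is dosed and harvested at 24 h. Both increases and decreases in ELISA-measured IL-1a are scored relative to DMSO.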

Read-out in assay [9]: Monocyte Chemoattractant Protein-1 (MCP1), CCL2 (gene 6347)
The assay can be described thus: BSK_LPS_MCP1: BioMAP Diversity Plus: LPS Assay for Monocyte Chemoattractant Protein-1 (MCP1) Biomarker Activity (AID 2283081).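 On AC50: secreted MCP-1 protein quantified by ELISA in culture supernatant.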 The following applies: primary human HUVEC with PBMC; actives raise or lower the signal. The gist of the method:
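Values derive from bidirectional fitting against DMSO of ELISA-measured MCP-1 in a human primary endothelial and mononuclear cell co-culture, 24 h after chemical addition under LPS activation.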

Assay [10] is described as follows: BSK_LPS_PGE2: BioMAP Diversity Plus: LPS Assay for Prostaglandin E2 (PGE2) Biomarker Activity (AID 2283082).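 On AC50: secreted prostaglandin E2 measured by ELISA in LPS-stimulated co-culture.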 Conditions: primary human HUVEC with PBMC; actives raise or lower the signal. In outline: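 LPS-activated HUVEC/PBMC co-culture; cmpd dosed, 24 h; PGE2 by ELISA; bidirectional fit vs DMSO; SRB (0.1%, TCA-fixed, 560 nm) in parallel plates for overt cytotox.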

Read-out in assay [11]: Macrophage colony-stimulating factor (MCSF), CSF1 (gene 1435)
The experiment in a line: BSK_LPS_MCSF: BioMAP Diversity Plus: LPS Assay for Macrophage colony-stimulating factor (MCSF) Biomarker Activity (AID 2283083). The following applies: primary human HUVEC with PBMC; actives raise or lower the signal. The gist of the method: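 Bidirectional fit versus DMSO of ELISA-measured M-CSF in co-cultured human umbilical vein endothelial cells and PBMC, sampled 24 h after dosing.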

Read-out in assay [12]: Tumor necrosis factor (Homo sapiens) (UniProt P01375)
The assay can be described thus: BSK_LPS_TNFa: BioMAP Diversity Plus: LPS Assay for Tumour Necrosis Factor alpha (TNFa) Biomarker Activity (AID 2283085). Conditions: primary human HUVEC with PBMC; actives raise or lower the signal. In outline: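 Read-out is ELISA of TNFa in primary human endothelial cell–PBMC co-cultures at 24 h after compound. Activity in either direction was fitted against DMSO.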

Read-out in assay [13]: Vascular cell adhesion molecule 1 (VCAM1), VCAM1 (gene 7412)
The experiment in a line: BSK_LPS_VCAM1: BioMAP Diversity Plus: LPS Assay for Vascular cell adhesion molecule 1 (VCAM1) Biomarker Activity (AID 2283086). Conditions: primary human HUVEC with PBMC; actives raise or lower the signal. The gist of the method:
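HUVEC + PBMC co-culture, LPS system; compound 24 h; VCAM-1 by ELISA; bidirectional fit vs DMSO control; parallel SRB (0.1%, TCA-fixed, 560 nm) for cytotoxicity.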

Read-out in a further assay: CD38, CD38 (gene 952)
The experiment in a line: BSK_SAg_CD38: BioMAP Diversity Plus: SAg Assay for CD38 Biomarker Activity (AID 2283087). Conditions: primary human HUVEC with PBMC; actives raise or lower the signal. In outline:
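Human HUVEC plus PBMC co-culture stimulated with superantigen; CD38 measured by ELISA 24 h after chemical dosing. Fluorescence read-out, bidirectional fit against DMSO; cytotoxicity tracked in parallel by SRB and Alamar Blue.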

Read-out in assay [14]: CD40, CD40 (gene 958)
The assay can be described thus: BSK_SAg_CD40: BioMAP Diversity Plus: SAg Assay for CD40 Biomarker Activity (AID 2283088). Conditions: primary human HUVEC with PBMC; actives raise or lower the signal. The gist of the method:
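Endpoint derived by fitting increases or decreases versus DMSO controls. CD40 is detected by fluorescence ELISA in a human vascular co-culture of endothelium and PBMC at 24 h.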

Read-out in the next assay: CD69, CD69 (gene 969)
The assay can be described thus: BSK_SAg_CD69: BioMAP Diversity Plus: SAg Assay for CD69 Biomarker Activity (AID 2283089). The following applies: primary human HUVEC with PBMC; actives raise or lower the signal. The gist of the method:
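Values derive from bidirectional fitting relative to DMSO vehicle. Cells: umbilical vein endothelium plus peripheral blood mononuclear cells, treated 24 h before fluorescent ELISA for CD69.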

Read-out in assay [15]: Monocyte Chemoattractant Protein-1 (MCP1), CCL2 (gene 6347)
The experiment in a line: BSK_SAg_MCP1: BioMAP Diversity Plus: SAg Assay for Monocyte Chemoattractant Protein-1 (MCP1) Biomarker Activity (AID 2283090). The following applies: primary human HUVEC with PBMC; actives raise or lower the signal. The gist of the method:
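MCP-1 levels in the endothelial–PBMC SAg co-culture were quantified by ELISA at 24 h post-dosing; both increases and decreases versus DMSO scored. Cytotoxicity monitored by SRB total protein in parallel cultures.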

Read-out in assay [16]: E-selectin (Homo sapiens) (UniProt P16581)
The assay can be described thus: BSK_SAg_Eselectin: BioMAP Diversity Plus: SAg Assay for Eselectin Biomarker Activity (AID 2283091). The following applies: primary human HUVEC with PBMC; actives raise or lower the signal. The gist of the method: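 Endpoint values derive from bidirectional fitting relative to DMSO, using ELISA-measured E-selectin in a human vascular co-culture (umbilical vein endothelium plus PBMC) sampled 24 h after dosing.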

Read-out in assay [17]: Monokine induced gamma interferon (MIG), CXCL9 (gene 4283)
The experiment in a line: BSK_SAg_MIG: BioMAP Diversity Plus: SAg Assay for Monokine induced gamma interferon (MIG) Biomarker Activity (AID 2283092). The following applies: primary human HUVEC with PBMC; actives raise or lower the signal. The gist of the method:
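Values reflect bidirectional fitting of ELISA-measured MIG against DMSO vehicle, taken 24 h after dosing of a co-culture of human umbilical vein endothelial cells and peripheral blood mononuclear cells.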

Read-out in assay [18]: Tissue Factor, F3 (gene 2152)
The assay can be described thus: BSK_LPS_TissueFactor: BioMAP Diversity Plus: LPS Assay for Tissue Factor Biomarker Activity (AID 2283084). The following applies: primary human HUVEC with PBMC; actives raise or lower the signal. The gist of the method:
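Read-out: CD142 ELISA, 24 h. System: LPS-driven human endothelial/PBMC co-culture. Analysis: up- or down-signal fitted against DMSO.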

Sequence of E-selectin (Homo sapiens) (P16581 whole entry, looked up): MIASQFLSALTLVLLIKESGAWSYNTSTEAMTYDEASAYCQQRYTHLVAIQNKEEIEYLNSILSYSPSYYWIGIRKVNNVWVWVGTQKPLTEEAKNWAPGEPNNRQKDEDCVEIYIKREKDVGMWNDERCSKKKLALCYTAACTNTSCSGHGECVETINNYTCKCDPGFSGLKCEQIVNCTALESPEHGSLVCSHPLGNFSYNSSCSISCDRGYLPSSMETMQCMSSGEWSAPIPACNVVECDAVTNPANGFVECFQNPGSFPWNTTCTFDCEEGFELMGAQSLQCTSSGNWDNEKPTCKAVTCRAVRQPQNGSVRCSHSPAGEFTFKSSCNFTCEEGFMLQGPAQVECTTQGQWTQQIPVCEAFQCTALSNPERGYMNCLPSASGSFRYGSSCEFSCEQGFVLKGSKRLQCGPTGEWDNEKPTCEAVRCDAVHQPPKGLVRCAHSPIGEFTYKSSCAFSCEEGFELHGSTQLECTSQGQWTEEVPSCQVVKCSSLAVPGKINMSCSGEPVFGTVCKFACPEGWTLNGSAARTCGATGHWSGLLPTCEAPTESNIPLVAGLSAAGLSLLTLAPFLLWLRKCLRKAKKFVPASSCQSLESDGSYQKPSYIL
Sequence of Tumor necrosis factor (Homo sapiens) (P01375 whole entry, looked up): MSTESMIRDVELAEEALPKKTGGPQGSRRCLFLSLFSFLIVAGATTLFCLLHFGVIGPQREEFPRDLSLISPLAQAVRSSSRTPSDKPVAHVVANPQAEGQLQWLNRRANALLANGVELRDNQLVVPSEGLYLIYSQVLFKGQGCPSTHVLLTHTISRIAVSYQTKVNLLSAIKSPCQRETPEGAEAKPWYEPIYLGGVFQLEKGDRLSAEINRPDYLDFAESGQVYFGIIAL

As to `O=S(=O)(O)C(F)(F)C(F)(F)C(F)(F)C(F)(F)C(F)(F)C(F)(F)C(F)(F)C(F)(F)C(F)(F)C(F)(F)F`, the outcome in assay [1], in [3], in assay [7], in assay [8], in [9] and in [10] was inactive. Moreover, the outcome in [11] is “inactive”; in assay [13], “inactive”; in the assay with CD38, CD38 (gene 952), “inactive”; with CD69, CD69 (gene 969), “inactive”; in assay [15] it was “inactive”; in assay [16] it was “inactive”. The result in [17] was inactive. The half-maximal activity concentration (AC50) (as a rule, the concentration at which the activity in the assay is half-maximal) is 11.9 µM (active) and 5.3 µM (active) in assay [2]; 13.3 µM (active) and 16.5 µM (active) with CD40, CD40 (gene 958) [4]; 24.7 µM (active) and 768 nM (active) in assay [5]; 23.4 µM (active) and 20.3 µM (active) in assay [6]; 19.4 µM (active) in assay [8]; 6.6 µM (active) in [9]. Also, the AC50 in [12] is 8.87 µM (active) and 13.3 µM (active); with CD40, CD40 (gene 958) [14], 13.3 µM (active) and 7.42 µM (active); in [15], 8.67 µM (active); in assay [16], 7.15 µM (active).

On to `Oc1ccc(Cc2ccccc2O)cc1`, for which the outcome is “inactive” in assay [1]; “inactive” in assay [2]; “inactive” in [3]; “inactive” in the assay with CD40, CD40 (gene 958) [4]; “inactive” in assay [5]; “inactive” in assay [6]. In addition, the result in assay [7], in assay [8], in [9], in assay [11], in assay [12] and in assay [13] was inactive. In addition, the outcome with CD38, CD38 (gene 952) is “inactive”; in the assay with CD40, CD40 (gene 958) [14], “inactive”; in the assay with CD69, CD69 (gene 969), “inactive”; in assay [15], “inactive”; in [16] it was “inactive”. Besides, in [10], the AC50 was 1.77 µM (active) and 3.97 µM (active).

Consider `O=C(O)CCC(F)(F)C(F)(F)C(F)(F)C(F)(F)C(F)(F)C(F)(F)F`, for which the outcome in [1] was “inactive”; in [2], “inactive”; in [3], “inactive”; with CD40, CD40 (gene 958) [4], “inactive”; in assay [5] it was “inactive”; in [7] it was “inactive”. In addition, the result in [8], in [9], in assay [10], in assay [11], in assay [18] and in assay [12] was inactive. Also, the outcome in [13] is “inactive”; with CD38, CD38 (gene 952), “inactive”; with CD40, CD40 (gene 958) [14] it was “inactive”; in the assay with CD69, CD69 (gene 969), “inactive”; in [15] it was “inactive”; in assay [16], “inactive”. For the same molecule, the AC50 with CD40, CD40 (gene 958) [4] is 15.6 µM (active); in assay [6], 30 µM (active) and 51.1 µM (active) and 38.9 µM (active); in [8], 12.9 µM (active) and 30 µM (active).

As for `CS(=O)(=O)c1ccc([C@@H](CC2CCCC2)C(=O)Nc2cnccn2)cc1Cl`, the outcome in assay [1] was “inactive”; in assay [2], “inactive”; in assay [3], “inactive”; with CD40, CD40 (gene 958) [4] it was “inactive”; in assay [5], “inactive”; in assay [6] it was “inactive”. Besides, the outcome in assay [7], in assay [8], in assay [9], in [10], in assay [11] and in assay [18] was inactive. The outcome in [12] was “inactive”; in assay [13], “inactive”; with CD38, CD38 (gene 952), “inactive”; in the assay with CD40, CD40 (gene 958) [14], “inactive”; in the assay with CD69, CD69 (gene 969) it was “inactive”; in assay [15], “inactive”. Besides, the outcome in assay [16] and in [17] was inactive.
